# Screening data deposited in PubChem by National Center for Advancing Translational Sciences (NCATS).
# Sm TGR inh: inhibitors of Schistosoma mansoni thioredoxin glutathione reductase | Q962Y6 | purified TGR, DTNB reduction, TNB absorbance 405 nm | Potency, µM (doses to about 114 µM), for inactives: at the highest dose activity change, negative = inhibition, most hits filed as inhibitors | hit rate 3% among 360,000 | AID 485364; further: potency means the concentration at half of the fitted maximal effect; nearly all actives have a fitted effect of over 60% in size
#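 Kinetic colorimetric format: TGR-catalysed, NADPH-driven DTNB reduction monitored via TNB absorbance. Enzyme dispensed at 20 nM; compound exposure 15 min at room temperature before reaction start.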
# HCMV inh: inhibitors of human cytomegalovirus; HFF cells, HCMV-luciferase reporter, 72 h; stronger effect = lower value; activity change, negative = inhibition, % at 57.5 µM; hit rate 4.5% among 410,000; in the data active means activity change below about -60%; inconclusive means no clear call, values can overlap the other calls; inactive means above about -39%
#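 After 16 h attachment at 37C, HFF cells received test compound and HCMV-luciferase (1 PFU/cell); reporter luminescence read 72 h later, data normalized against buffer-only and known inhibitor Salinomycin.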
# FBPA Giardia inh: blocks Giardia fructose-bisphosphate aldolase activity | A8B2U2 | purified Giardia FBPA | Potency, µM (doses to about 59.6 µM), without a hit: at the top dose activity, negative = inhibition, hits mostly inhibitors | hit rate 0.71% among 290,000 | AID 2451; further: potency means the concentration at half of the fitted maximal effect; nearly all actives have a fitted effect of over 55% in size
# Target sequence (A8B2U2 whole entry, looked up): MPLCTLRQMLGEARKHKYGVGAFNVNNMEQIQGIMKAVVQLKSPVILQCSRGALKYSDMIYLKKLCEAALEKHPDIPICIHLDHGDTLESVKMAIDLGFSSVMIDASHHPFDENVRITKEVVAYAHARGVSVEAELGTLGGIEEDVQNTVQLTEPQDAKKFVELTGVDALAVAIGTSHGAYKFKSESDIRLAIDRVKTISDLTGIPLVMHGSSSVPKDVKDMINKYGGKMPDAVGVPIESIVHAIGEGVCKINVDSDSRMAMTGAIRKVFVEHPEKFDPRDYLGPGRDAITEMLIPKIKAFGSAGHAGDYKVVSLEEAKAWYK
#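 Giardia FBPA (40 nM reagent) was preincubated 10 min at RT with compound (up to 57.5 uM final), then substrate plus GAPDH/TPI/NAD/arsenate coupling system with diaphorase/resazurin was added; resorufin fluorescence (525/598 nm) was read after 20 min.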
# Pf growth 96h: inhibits malaria parasite growth, 96 h; hit rate 6.9% among 320,000; P. falciparum luciferase reporter growth, 96 h; Potency, µM (top dose mostly 28.7 µM), for inactives: top-dose activity change, negative = inhibition, most hits filed as inhibitors; further: potency means the concentration at half of the fitted maximal effect
#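 96 h incubation, 37 C, 5% CO2, of luciferase-reporter P. falciparum-infected RBCs (2% hematocrit, 0.05% parasitemia final) with test compounds; endpoint luminescence.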
# Pf growth 48h: inhibits P. falciparum growth in the first generation, 48 h; P. falciparum luciferase growth in erythrocytes, 48 h; Potency, µM (titrated, usually from 28.7 µM), for inactives: at the top dose activity change, negative = inhibition, most hits filed as inhibitors; hit rate 5.9% among 310,000; AID 504832; further: potency means the concentration at half of the fitted maximal effect
#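 In quantitative HTS format, infected erythrocytes bearing luciferase-reporter parasites were treated for a single generation at 37 C. Luminescence after adding detection reagent served as the growth measure.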
# The depositor's hits bear a star; ? = inconclusive; nt = no result given; [ ] = another dose, or the depositor's remark. Hits are enriched below; roughly 14% of the tested compounds scored in any of these assays. Unless noted, the call rests on the fitted dose curve; in most records, active means well fitted curve in the direction sought with a large enough effect; inconclusive means small, poorly fitted or top-dose-only effect, or another doubt; inactive means no such curve, though single readings can be large; an effect the other way counts as inactive or inconclusive. On the % scale 0 is the no-effect control and ±100 the full control effect.
SMILES,Sm TGR inh,HCMV inh,FBPA Giardia inh,Pf growth 96h,Pf growth 48h
O=C(Nc1ccc(S(=O)(=O)N2CCN(Cc3ccccc3)CC2)cc1)c1cnccn1,?,-86*,-6%,?,-6%
O=C(Cn1c(-c2cccs2)cc2cc(F)ccc21)NCCCN1CCN(c2ccccc2F)CC1,0%,?,nt,nt,nt
c1ccc2c(c1)CCc1ccccc1C2=C1CCNCC1,nt,17,nt,nt,nt
COc1ccc(C(C)=O)cc1COC(=O)c1cccnc1Cl,13µM*,-9,-5%,38%,20%
CCN(CC(=O)NCc1cccs1)C(=O)c1ccc(S(=O)(=O)Nc2ccccc2C)cc1,2%,-20,nt,-1%,2%
CN1CCN(c2ccc(S(=O)(=O)N3CCCCC3)cc2NC(=O)c2cccc([N+](=O)[O-])c2)CC1,1%,-21,3%,0%,-23%
Cc1cccc(NC(=O)CSCC(=O)Nc2sccc2C#N)c1,-26%,13,nt,2%,?
Cn1c(O)c(N=NC(=O)c2ccccc2O)c2ccccc21,1%,130,-24%,-2%,-1%
CCOc1ccccc1CN1CCNC(=O)C1CC(=O)N(C)CCC1CCOCC1 (centres undefined),?,-32,4%,?,3%
Nc1nc2ncc(C(=O)c3cc(F)ccc3O)cc2s1,-8%,67,0%,?,-7%
COC(=O)Cc1c(C)c2ccc(OC3CCCCC3=O)c(C)c2oc1=O (centres undefined),-1%,?,-10%,19%,32%
Cc1cc(C(=O)NCCC2=CCCCC2)c(C)o1,22µM*,107,-12%,?,202%
Cc1ccc(S(=O)(=O)c2c(N)n(Cc3ccco3)c3nc4ccccc4nc23)cc1,?,nt,-6%,10µM*,?
COc1c(C)cccc1C(=O)NCc1ccc2c(c1)OCO2,-2%,11,-3%,?,-7%[0.00184 µM]
CCOc1cc(-n2cnnn2)c(OCC)cc1NC(=O)c1cnccn1,-6%,4,1%,5.2µM*,-3%
COC(=O)c1ccccc1SC1CC(=O)N(c2ccccc2)C1=O (centres undefined),50µM*,-9,2%,12µM*,-22%
Cc1cn([C@H]2C[C@H](O)[C@@H](/C=C/C(=O)NCc3ccc4c(c3)OCO4)O2)c(=O)[nH]c1=O,nt,34,nt,nt,nt
Cc1ccc(C)c(N2CCN(C(=O)C3CCCN(S(=O)(=O)c4cccc5nonc45)C3)CC2)c1 (centres undefined),1%,-6,nt,nt,nt
C[C@@H](CSc1ccccc1)CN1CC[C@H](NC(=O)OCc2ccccc2)CCC1=O,7%,-78*,2%,?,-8%
Cc1ccc(-n2nc(C)c3c(C(=O)NCc4ccccc4)cc(C4CC4)nc32)cc1,-2%,11,nt,nt,nt
CSCc1c(C(=O)Nc2ccccc2N2CCOCC2)oc2ccccc12,2%,-2,nt,-113%,12µM*
COc1ccc2nc(C)cc(N3CCN(c4ccccc4)CC3)c2c1,-7%,-16,5%,9.3µM*,13µM*
COc1ccc(Nc2nnc(-c3ccc(C)c(S(=O)(=O)NCc4nc5ccccc5[nH]4)c3)c3ccccc23)cc1,-4%,-95*,nt,nt,nt
COc1ccccc1NC(=S)N(Cc1ccccn1)Cc1ccccc1Cl,18%,-63*,-3%,-9%,-77%
COc1ccc(-c2ccc(S(=O)(=O)NCC3CCCO3)cc2)cc1 (centres undefined),1%,nt,3%,?,13%
SMILES,Sm TGR inh,HCMV inh,FBPA Giardia inh,Pf growth 96h,Pf growth 48h
Clc1cccc(Cl)c1C[n+]1ccc2ccccc2c1,-4%,-94*,-4%,32%,2.1µM*
O=C(C1CCC(CNS(=O)(=O)c2cccc3cccnc23)CC1)N1CCCC1 (centres undefined),-10%,-24,2%,13µM*,-2%
CN(Cc1ccccc1)C(=O)c1[nH]cnc1C(=O)N[C@@H](CCCCNC(=O)OC(C)(C)C)C(=O)OC(C)(C)C,-1%,nt,?,8.3µM*,?
Cc1csc(NC(=O)/C=C/c2ccc3c(c2)OCO3)n1,3%,9,-1%,23%,161%
CC(C)c1ccc(NC(=O)C2(C)Cc3c(-c4ccccc4)ccnc3O2)cc1 (centres undefined),nt,-8,nt,nt,nt
C=CCOc1ccc(CN(C)CC(O)COc2cccc3ccccc23)cc1 (centres undefined),-21%,54,?,?,10µM*
NC(=O)CSc1oc(-c2cccs2)nc1S(=O)(=O)c1ccc(Br)cc1,1%,23,nt,nt,nt
CC12CC[C@H]3[C@@H](CCC4(O)C[C@H](O)CCC34/C=N/NC(=O)c3ccccc3[N+](=O)[O-])C1(O)CCC2C1=CC(=O)OC1 (some centres undefined),10%,-78*,15%,42%,-2%
CC(C)C(=O)Nc1ccc(Br)cc1Cl,5%,?,4%,-13%,50%
CCCOc1ccc(C2c3c(-c4ccccc4O)n[nH]c3C(=O)N2CCc2ccccc2)cc1OCC (centres undefined),1%,-90*,nt,nt,nt
Cc1cccc(Sc2ccc([N+](=O)[O-])cc2[N+](=O)[O-])n1,-30%,-72*,?,8.3µM*,?
COc1ccc(Cl)cc1-c1ccc(C(=O)O)s1,nt,nt,19%[89.2 µM],nt,nt
Cc1oc2c(c1C(=O)c1ccc(Cl)cc1)C(=O)C(=O)c1ccccc1-2,?,?,0.89µM*,?,?
Cc1cc(C)nc(N/N=C/C2=C(N3CCOCC3)C(=C\c3ccc(Cl)cc3)/CC2)n1,32µM*,-24,-13%,0%,?
COc1ccc(-c2cc(C(=O)OC3CCOC3=O)c3ccccc3n2)cc1 (centres undefined),0%,-8,-4%,nt,20%
O=C(c1cc(COc2ccc(F)cc2F)on1)N1CCN(C(=O)c2ccco2)CC1,25µM*,-38,nt,-22%,3%
C/C(CCC(C)C)=N\NC(=O)COc1ccccc1-c1ccccc1,-1%,-90*,2%,-14%,7%
Cc1ccc(S(=O)(=O)N(C)C)cc1NC(=O)COC(=O)c1ccc2c(=O)n3c(nc2c1)CCC3,1%,1,nt,2%,?
O=C(CSc1ncnc2sc3c(c12)CCCC3)NC1CCS(=O)(=O)C1 (centres undefined),nt,-11,nt,nt,nt
CCOC(=O)c1ccc(N2C(=O)c3n[nH]c(C)c3C2c2ccco2)cc1 (centres undefined),-30%,-36,11%,27%[5.75 µM],-18%
Cc1ccc2c(c1)c1ccc3c(c1n2C)C(=O)C=CC3=O,2.5µM*,?,?,?,?
